Compound activity (PubChem)
The sample as a whole holds a higher share of hits than the screen did.
KDM5B inhibitor – Primary screen for KDM5B Histone Demethylases FDH-coupled qHTS; 220,000 tested, 2.6% active; Potency, µM (series often up to 57.7 µM), hits mostly inhibitors; KDM5B demethylase, FDH-coupled NADH fluorescence (FDH is formaldehyde dehydrogenase); active = well fitted inhibition curve with a large enough effect; note: 0% is about no effect; nearly all actives have a fitted effect of over 70% in size
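Here, H3K4me3 peptide (12.5 µM in substrate mix) is demethylated by KDM5BΔAP, 200 nM final, after 10 min compound exposure. Formaldehyde product is coupled through FDH (0.25 U/mL in mix) to NADH fluorescence; 30-min ΔRFU feeds dose-response curves.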
* = called active by the depositor; i = inactive. Potency is the fitted concentration of half-maximal effect.

SMILES	KDM5B inhibitor
O=C(NCc1cccs1)c1ccc(CSc2nc3ccncc3n2Cc2ccccc2)cc1	i
CN(C)C[C@@H]1CN(c2ccncn2)C[C@H]1NC(=O)c1ccsc1	i
Cc1ccc(NC(=O)Cn2c(N3CCCCC3)nc(C)c(C)c2=O)cc1	i
O=C(c1c2c(nc3ccccc13)CCCC2)N1CCCC(c2nc(C3CCOCC3)no2)C1 (stereo not drawn)	i
CCCN1CCCCC12Cc1ccccc1CN(C(=O)C1CCCC1)C2 (stereo not drawn)	50µM*
CC1(c2cccnc2)N(CC2CC2)C(=O)OC12CCN(C(=O)c1ccccc1)CC2 (stereo not drawn)	i
O=C(CCc1ccsc1)N(Cc1ccccn1)C1CC1	i
Cc1cc(=O)n(CC(=O)Nc2cc(Cl)ccc2C)c(N2CCOCC2)n1	i
Cc1ccc(-n2nnnc2SCC(=O)N2CCN(CC(=O)N3CCCC3)CC2)cc1	i
O=C(O)/C=C/c1ccc(SC(F)F)cc1	i
COCCn1c(SC(C)c2nc(C(C)(C)C)no2)nc2sc(C)c(C)c2c1=O (stereo not drawn)	i
Cc1oc(-c2ccccc2)cc1C(=O)NCc1ccncc1	i
C=C(C)CN1CCC(NC(=O)c2ccc(C)s2)CC1	i
CC(C)CCNC(=O)CCCc1nnc2c(=O)n(-c3cccc(F)c3)ccn12	i
O=C(CN(CC1CC1)C1CC1)NC(=O)NCc1ccco1	i
COCC(=O)N1CCn2c(nn(-c3ccc([N+](=O)[O-])cc3)c2=O)C1	i
COc1ccc(-c2cc(C[C@H]3CNCC[C@H]3CC(=O)N3CCC(n4c(=O)[nH]c5ccccc54)CC3)no2)cc1	i
CCSc1nc(C(F)(F)F)nc2ccccc12	i
Cc1nc2cc(Cl)ccc2cc1C(=O)NCC(F)(F)F	i
O=C(NCCN1CCOCC1)c1ccc(-c2ccc(N3CCCCCC3)nc2)cc1	28µM*
O=C(CCn1ccn2nc3c(c2c1=O)CCCC3)NCc1ccc(F)cc1	i
CCOc1ccccc1C(=O)N1CCC2(CC1)CN(c1ccncn1)CC2CO (stereo not drawn)	i
O=C1NCc2ccccc2CC12CCN(Cc1ccsc1)CC2	i
CCN(CC)C(CNS(=O)(=O)c1ccc(C)cc1)c1ccsc1 (stereo not drawn)	i
CN(C)C[C@@H]1CN(Cc2ccccc2)C[C@H]1NC(=O)c1cnco1	i
SMILES	KDM5B inhibitor
COc1nccnc1NC1CCN(C(=O)c2ccc3nc[nH]c3c2)CC1	28µM*
COc1ccc(C(=O)N[C@@H]2CCC[C@@H]2C(=O)NCc2cccc(F)c2)cn1	i
Cc1ccc(C(=O)C(C)OC(=O)c2cc3ccccc3[nH]2)cc1 (stereo not drawn)	i
COc1ccc(NC(=O)C(C)SCCO)cc1 (stereo not drawn)	i
NC(=S)N/N=C1\CCCC\C1=C/c1ccco1	i
O=C(c1cccnc1)N1CCC2(C1)C(=NC1CCCC1)NC(=O)N2c1cccnc1 (stereo not drawn)	i
COc1cccc(-n2cnnc2SCc2csc(CC(=O)Nc3ccc(C)cc3)n2)c1	i
Cc1cc(C)cc(NC(=O)NCc2nc(-c3ccccc3)oc2C)c1	i
CC(C)C(=O)N1Cc2ccccc2CC2(CCCCN2CC2CCOCC2)C1 (stereo not drawn)	i
Cc1cccc(CSc2nc3nc[nH]c3c(=O)[nH]2)c1	i
COc1ccc(N2C(=O)CSC23CCN(C(=O)Nc2ccc(F)cc2F)CC3)cc1	i
CCc1ccc2oc(C(=O)Nc3nc(C)c(C(=O)OCC(C)C)s3)cc(=O)c2c1	i
COc1ccc(-c2ccc3c(c2)C(=O)N2CCN(C(=O)c4cccc(F)c4)C[C@@H]2C(=O)N3)cc1	18µM*
Cc1ccccc1OCC(=O)OCc1cc(=O)n2ccsc2n1	i
Cc1cnc(NC(=O)C2CCN(c3ccc(C#N)cn3)CC2)s1	i
CNC(=O)c1cc2cc(-c3c(C)noc3C)nc(-c3cccc(CO)c3)c2o1	35µM*
COCCn1c(COc2ccccc2-c2ccccc2)nnc1SCC(=O)c1ccccc1Cl	i
O=C(NCC1CCCO1)c1ccnc(-c2nnc3ccc(Nc4ccccc4)nn23)c1 (stereo not drawn)	i
O=C(/C=C/Nc1ccccc1F)C(F)(F)F	i
O=C1Nc2ccc(-c3cccc(C(F)(F)F)c3)cc2C(=O)N2CCN(C(=O)COc3ccccc3)C[C@H]12	i
CC(=O)NC(C(=O)N1CCC(c2nc3ccccc3s2)CC1)C(C)C (stereo not drawn)	i
O=C(N[C@@H]1CCOC[C@H]1OCCO)c1cc(C2CC2)nc2ccccc12	28µM*
Cc1ccc(CN2CCCn3nc(C)c(-c4ccccc4-c4ccccc4)c32)o1	35µM*
COCC(C)N(C)C(=O)c1ccc2c(c1)NC(=O)CS2 (stereo not drawn)	i
COc1ccc(CCC(=O)N2[C@@H]3CC[C@H]2CC(NC(=O)c2ccncc2)C3)cc1 (stereo partly drawn)	i
SMILES	KDM5B inhibitor
Cc1cccc(-c2noc(-c3ccco3)n2)c1	i
O=C(NCCCN1CCCC1)c1ccncc1	i
O=C(CCC1CCCN(Cc2cccnc2)C1)Nc1ccccc1F (stereo not drawn)	i
CCc1nc(CN2CC[C@@H](c3ccc4c(c3)OCO4)[C@H](O)C2)c(C)[nH]1	25µM*
O=C(NC1CCCCC1)N[C@H]1CCN2C(=O)c3cc(-c4ccccc4)ccc3NC(=O)[C@H]12	i
COc1ccc(-n2nc(C3CCN(C(=O)c4ccccc4Cl)CC3)[nH]c2=O)cc1	i
Fc1cnc(N2CCCC(OCc3cccnc3)C2)nc1N1CCOCC1 (stereo not drawn)	28µM*
CCNC(=S)NNC(=O)C1CCCC1	i
CCOCCCNC(=O)c1c(C)noc1-c1cc(OC)c(OC)c(OC)c1	28µM*
COc1ccc(S(=O)(=O)N2C[C@@H]3C[C@H](C2)c2c(NC(=O)Nc4ccccc4)ccc(=O)n2C3)cc1	i
N#Cc1ccc2nc(CO[C@H]3CN(Cc4ccccc4F)C[C@H]3F)[nH]c2c1	i
COc1cccc(OCc2nnc(C(=O)N3CCC[C@@H]3c3nc4ccccc4[nH]3)n2-c2ccccc2)c1OC	i
C=CCN(C)C(=O)[C@@H](C)C1CC[C@@]2(C)Cc3sc(-c4cccnc4)nc3[C@@H](C)[C@@H]2[C@H]1O (stereo partly drawn)	32µM*
Cc1noc(Cn2cnc3c(Cl)cc(Cl)cc3c2=O)n1	i
Cc1nc(-c2cccc(Cl)c2)n(Cc2ccc(C#N)cc2)c(=O)c1CCO	i
Cc1nc2ccc(C(=O)NCc3ccccc3CN(C)C)cc2nc1C	i
COc1cccc(CC(=O)N2CCC([C@@H]3CNC[C@H]3CO)CC2)c1	i
N#Cc1ccc(NC2CC(c3cc(N4CCC(O)C4)ncn3)C2)nc1 (stereo not drawn)	32µM*
CN(Cc1cccc(F)c1)c1ccc(S(N)(=O)=O)cn1	i
Cn1nccc1C(O)c1cc2n(n1)CCN(C/C=C/c1ccccc1)C2 (stereo not drawn)	32µM*
C=CCOc1ccc(C(=O)Nc2ccc(C)c(C)c2)cc1	i
COc1ccc(CNC(=O)N[C@@H]2CN(c3ncccn3)C[C@H]2CN(C)C)cc1	28µM*
COCC(=O)N1C[C@@H]2CCCN3CCC[C@@H]([C@H]23)[C@H]1CCCC(=O)N1CCOCC1	i
COCCNC(=O)c1noc(-c2ccccc2F)n1	i
C=CCNC(=O)C(NC(=O)c1cccs1)C1CCN(C(=O)c2ccc(F)cc2)CC1 (stereo not drawn)	28µM*
